This passage reports outcome and AC50 results from PubChem BioAssay (EPA / NIEHS).

Calls of active or inactive are those of the source. How the source made its calls: active means hit-call score of the fitted dose curve at least 0.9, where 1 is the maximum; inactive means score below 0.9.

The assay can be described thus: ATG_GLI_CIS: Attagene CIS-FACTORIAL HepG2 Assay for human Zinc Finger Protein GLI1 (AID 2282945). As to conditions: HepG2, Attagene cis-factorial reporter mRNA, GLI element; actives raise or lower the signal. How it is done: ATG_CIS is a cell-based, multiplexed-readout assay that uses HepG2, a human liver cell line, with measurements taken at 24 hours after chemical dosing in a 24-well plate.ATG_GLI_CIS is one of 52 assay component(s) measured or calculated from the ATG_CIS assay. It is designed to make measurements of mRNA induction, a form of inducible reporter, as detected with fluorescence intensity signals by Reverse transcription polymerase chain reaction (RT-PCR) and Capillary electrophoresis technology.Data from the assay component ATG_GLI_CIS was analyzed into 1 assay endpoint. This assay endpoint, ATG_GLI_CIS, was analyzed with bidirectional fitting relative to DMSO as the negative control and baseline of activity. Using a type of inducible reporter, measures of mRNA for gain or loss-of-signal activity can be used to understand the reporter gene at the transcription factor-level as they relate to the gene GLI1. Furthermore, this assay endpoint can be referred to as a primary readout, because this assay has produced multiple assay endpoints where this one serves a reporter gene function. To generalize the intended target to other relatable targets, this assay endpoint is annotated to the dna binding intended target family, where the subfamily is zinc finger.
Human liver HepG2 cells are transiently transfected with multiple reporter transcription units (MRTUs) in 6-well plates using FuGene 6 reagent (Roche; 3 ml FuGene/1 mg DNA). The MRTU constructs are regulated by a cis-regulating element (promoter). […] A major difference between the CIS and TRANS system is that in CIS activities of endogenous TFs are measured, whereas the TRANS assay evaluates changes in activities of exogenous, chimeric NR-Gal4 proteins. […] At the end of 24 hour incubation, total RNA was isolated using TriZol reagent (Invitrogen). The isolated RNA is then reverse-transcribed using oligo(dT) primer and Mo-MLV reverse transcriptase (Invitrogen) with DNAse I (Ambion) treatment for 30 min. The one-tenth of the produced cDNA was amplified by PCR using Taq DNA polymerase (Invitrogen) and two reporter sequence-specific primers. The PCR products were fluorescently labeled by primer extension with 6-arboxyfluorescein (6-FAM) 5'-labeled reporter sequence-specific primer (2 min at 95 C, 20 s at 68 C and 10 min at 72 C) and these products were digested with 5U of HpaI (New England Biolabs) for 2h at 37 C. The fragments were purified using Qiaquick PCR columns (Qiagen), analyzed on an ABI 3130xL genetic analyzer (Applied Biosystems) with peak positions identified by using a set of X-rhodamine (ROX)-labeled MapMarker1000 molecular weight standards (BioVentures). The raw capillary electrophoresis data was processed using Attagraph software (Attagene).
For the molecule `O=C(F)C(F)(F)C(F)(F)C(F)(F)C(F)F`, the outcome was inactive.

Consider `CCc1ccccc1O`, for which the result was inactive. Same read-out and setting: then `CCCCCCCCCCCCCC[n+]1ccccc1`, with “inactive”; and `CCc1cccc(CC)c1NC(=O)C(=O)O`, with “inactive”; and `O=C(c1ccccc1)c1ccccc1`, with “inactive”. On the same count and under the same terms, in the case of `O=C(CCCN1CCC(O)(c2ccc(Cl)cc2)CC1)c1ccc(F)cc1` it was “inactive”; in that of `CCC(C)c1ccccc1O` (stereo not given), “inactive”. On the same count and under the same terms, in the case of `CCCCCCCC(OC)OC` it was “inactive”. As to `Oc1ccc(Cc2ccccc2O)cc1`, the call was inactive. In the case of `Brc1cc(Br)c(Oc2c(Br)cc(Br)c(Br)c2Br)cc1Br`, the result was inactive. For `OCC(CO)(CBr)CBr`, the molecule was called inactive.

As for `O=C(NO)c1ccccc1`, the call was inactive. Same read-out and setting: in the case of `CC[N+](CC)(CC)Cc1ccccc1` it was “inactive”. On the same count and under the same terms, then `Brc1ccc(Oc2ccc(Br)cc2Br)cc1`, with “inactive”; and `OCC(F)(F)C(F)(F)C(F)(F)C(F)(F)C(F)(F)C(F)(F)C(F)(F)C(F)(F)C(F)(F)C(F)(F)C(F)(F)F`, with “inactive”. The same measure, in the same setting: in the case of `FC(F)(F)C1(F)C(F)(F)C(F)(F)C(F)(F)C1(F)F` it was “inactive”; in that of `CCO[Si](CCC1CCC2OC2C1)(OCC)OCC` (stereo not given), “inactive”. In the case of `CN(CCO)S(=O)(=O)C(F)(F)C(F)(F)C(F)(F)C(F)(F)C(F)(F)C(F)(F)C(F)(F)C(F)(F)F`, the molecule was called inactive. Still for that read-out and setting: in the case of `O=C1Cc2ccccc2N1c1c(Cl)cccc1Cl` it was “inactive”. On the same count and under the same terms, in the case of `CC1=CC(=O)c2ccccc2C1=O` it was “inactive”; in that of `CCOC(=O)CN[C@@H](C(=O)N1CC[C@H]1C(=O)NCc1ccc(/C(N)=N/O)cc1)C1CCCCC1`, “inactive”.

For the molecule `CCOC(=O)c1nc(C(Cl)(Cl)Cl)n(-c2ccc(Cl)cc2Cl)n1`, the AC50 is 164 µM (active). Regarding `COC(=O)CC(C(C)=O)C(=O)OC` (stereo not given), the result was inactive. Still for that read-out and setting: then `FC1(F)C=CC(F)(F)C1(F)F`, with “inactive”; and `O=C(O)C(=O)O`, with “inactive”; and `CCCC=O`, with “inactive”. On the same count and under the same terms, then `CC(C)(C)c1ccc(O)c(O)c1`, with “inactive”; and `CCCCCCCCCCCCCCCCCC[N+](C)(C)Cc1ccccc1`, with “inactive”; and `CS(=O)(=O)c1ccc([C@@H](CC2CCCC2)C(=O)Nc2cnccn2)cc1Cl`, with “inactive”. On the same count and under the same terms, then `CN(C)CCOC(c1ccccc1)c1ccccc1`, with “inactive”; and `COc1cc(OC)nc(NC(=O)NS(=O)(=O)Nc2ccccc2C(=O)N(C)C)n1`, with “inactive”; and `C=COC(=O)C(C)(C)CCCCCC`, with “inactive”. Consider `O=C1OC(=O)C(F)(F)C1(F)F`, for which the molecule was classed as inactive. Still for that read-out and setting: then `c1cc2cccc3c4cccc5cccc(c(c1)c23)c54`, with “inactive”; and `CN(Cc1cnc2nc(N)nc(N)c2n1)c1ccc(C(=O)N[C@@H](CCC(=O)O)C(=O)O)cc1`, with “inactive”; and `O=P(O)(O)CCC(F)(F)C(F)(F)C(F)(F)C(F)(F)C(F)(F)C(F)(F)C(F)(F)C(F)(F)F`, with “inactive”. In the case of `C/C=C/C(=O)C1=C(C)CCCC1(C)C`, the AC50 was 69.7 µM (active). On to `COC(O)c1ccccc1` (stereo not given), for which the molecule was called inactive. As to `FCOC(C(F)(F)F)C(F)(F)F`, the outcome was inactive. On the same count and under the same terms, then `FC(OC(F)(F)C(F)(F)C(F)(F)F)C(F)(F)F` (stereo not given), with “inactive”.

As a reminder, the AC50 is the concentration at which the activity in the assay is half-maximal.
